The results in this text go back to PubChem BioAssay (NCI).

What all share (experiment): NCI-60 one-dose screen, 48 h (100 = growth as untreated, 0 = no growth, -100 = all killed)
In one assay the test system is SR leukemia. The note with it: 10 µM unless noted.
The test system of a further assay is RPMI-8226 leukemia. The note with it: 10 µM unless noted.
The next assay has as its system OVCAR-8 ovarian. The note with it: 10 µM unless noted.
For another assay, the system named is OVCAR-5 ovarian. The note with it: 10 µM unless noted.
A further assay deals with OVCAR-4 ovarian. The conditions noted are these: 10 µM unless noted.
For a further assay, the system named is SK-OV-3 ovarian. The conditions noted are these: 10 µM unless noted.
The subject of another assay is IGROV1 ovarian. The conditions noted are these: 10 µM unless noted.
Another assay has as its system OVCAR-3 ovarian. The conditions noted are these: 10 µM unless noted.
A further assay has as its system HS 578T breast. The note with it: 10 µM unless noted.
The test system of another assay is NCI/ADR-RES ovarian. The conditions noted are these: 10 µM unless noted.
The next assay concerns T-47D breast. The note with it: 10 µM unless noted.
Another assay deals with BT-549 breast. The conditions noted are these: 10 µM unless noted.
For the next assay, the system named is MDA-MB-435 melanoma. The conditions noted are these: 10 µM unless noted.
A further assay concerns SW-620 colon. The note with it: 10 µM unless noted.
The subject of the next assay is MCF7 breast.
Another assay relates to HCT-116 colon. The note with it: 10 µM unless noted.
In a further assay the test system is HCC-2998 colon. The conditions noted are these: 10 µM unless noted.
A further assay has as its system KM12 colon. The note with it: 10 µM unless noted.

Where “and” joins values, the source holds several entries; their conditions need not be identical. Equal entries are not always repeated. About 83,000 compounds went through this panel and 20% of them were active in at least one assay; those are over-represented in the sample as a whole.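 Each cell line was grown in a 96-well plate and treated with one concentration of compound for 48 hours. Values below 10 were considered active.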 Calls of active or inactive are those of the source.

Turning to `CC[C@H](CC[C@@H](C)[C@H]1CC[C@H]2[C@@H]3CC=C4C[C@@H](O)CC[C@]4(C)[C@H]3CC[C@]12C)C(C)C`, the growth in the assay with SR leukemia is 109% (inactive) and 101% (inactive); in the assay on RPMI-8226 leukemia it was 114% (inactive); with OVCAR-8 ovarian, 98.9% (inactive) and 105% (inactive); with OVCAR-5 ovarian, 45.2% (inactive) and 103% (inactive); in the assay on OVCAR-4 ovarian, 97.6% (inactive) and 114% (inactive); in the assay on SK-OV-3 ovarian, 94.8% (inactive) and 104% (inactive). Further, the growth is 111% (inactive) in the assay on IGROV1 ovarian; 112% (inactive) and 108% (inactive) in the assay on OVCAR-3 ovarian; 96.5% (inactive) and 103% (inactive) with HS 578T breast; -46.1% (active) and 101% (inactive) in the assay on NCI/ADR-RES ovarian; 97.2% (inactive) and 105% (inactive) in the assay with T-47D breast; 100% (inactive) in the assay with BT-549 breast. Further, the growth is 97.4% (inactive) and 99.4% (inactive) in the assay on MDA-MB-435 melanoma; 110% (inactive) and 104% (inactive) in the assay on SW-620 colon; 107% (inactive) and 89.8% (inactive) in the assay on MCF7 breast (10 µM unless noted); 94.6% (inactive) and 105% (inactive) in the assay on HCT-116 colon; 108% (inactive) in the assay with HCC-2998 colon; 106% (inactive) and 98.6% (inactive) in the assay with KM12 colon.

Consider `CC(C)(O)C(=O)O`, for which the growth was 119% (inactive) with SR leukemia; 103% (inactive) with RPMI-8226 leukemia; 109% (inactive) in the assay on OVCAR-8 ovarian; 99.7% (inactive) in the assay with OVCAR-5 ovarian; 105% (inactive) in the assay with OVCAR-4 ovarian; 101% (inactive) in the assay on IGROV1 ovarian. In addition, the growth in the assay on OVCAR-3 ovarian is 109% (inactive); in the assay with NCI/ADR-RES ovarian, 111% (inactive); in the assay with T-47D breast it was 100% (inactive); in the assay with BT-549 breast it was 103% (inactive); with MDA-MB-435 melanoma it was 107% (inactive); in the assay with SW-620 colon, 110% (inactive). Also, the growth in the assay with MCF7 breast (10 µM unless noted) is 93.8% (inactive); in the assay with HCT-116 colon, 100% (inactive).

Turning to `N#CC(C#N)N=Nc1ccc(Cl)cc1`, the growth in the assay on SR leukemia is 53.7% (inactive); in the assay with OVCAR-8 ovarian, 62.1% (inactive); with OVCAR-5 ovarian, 72.6% (inactive); with OVCAR-4 ovarian, 10.1% (inactive); in the assay on SK-OV-3 ovarian it was 45.8% (inactive); in the assay on IGROV1 ovarian, 69.4% (inactive). Further, the growth with OVCAR-3 ovarian is 15.2% (inactive); in the assay on HS 578T breast it was 81.8% (inactive); in the assay on NCI/ADR-RES ovarian, 72.2% (inactive); with T-47D breast, -0.279% (active); in the assay with BT-549 breast, 77.1% (inactive); in the assay with MDA-MB-435 melanoma, 79.6% (inactive). Further, the growth with SW-620 colon was 15% (inactive); with MCF7 breast (10 µM unless noted) it was 27.3% (inactive); with HCT-116 colon, 16.9% (inactive); in the assay on KM12 colon it was 85.9% (inactive).

With `CC1CCC2(C(=O)O)CCC3(C)C(=CCC4C5(C)CCC(O)C(C)(C)C5CCC43C)C2C1C` (centres undefined), the growth was 39.3% (inactive) and 46.8% (inactive) with SR leukemia; 48.5% (inactive) and 83.4% (inactive) with RPMI-8226 leukemia; 93.3% (inactive) in the assay on OVCAR-8 ovarian; -8.77% (active) and 87.9% (inactive) with OVCAR-5 ovarian; 59.3% (inactive) and 84.2% (inactive) with OVCAR-4 ovarian; 91.6% (inactive) and 104% (inactive) with SK-OV-3 ovarian. The growth was 96.7% (inactive) and 105% (inactive) in the assay with IGROV1 ovarian; 56% (inactive) and 101% (inactive) with OVCAR-3 ovarian; 16.5% (inactive) and 97.3% (inactive) in the assay with NCI/ADR-RES ovarian; 49% (inactive) and 77.2% (inactive) in the assay on T-47D breast; 263% (inactive) and 102% (inactive) with BT-549 breast; 59.8% (inactive) and 103% (inactive) in the assay on MDA-MB-435 melanoma. The growth in the assay with SW-620 colon is 15.2% (inactive) and 98.2% (inactive); with MCF7 breast (10 µM) it was 84.3% (inactive) and 93.3% (inactive); in the assay with MCF7 breast (100 µM), -56.5% (active) and -70% (active); in the assay with HCT-116 colon, 6.37% (active) and 85.7% (inactive); with KM12 colon it was 59.6% (inactive) and 85.7% (inactive).

In the case of `CCCCOc1ccc(Nc2cc(Cl)ccc2C(=O)O)cn1`, the growth is 96.1% (inactive) in the assay with SR leukemia; 57.8% (inactive) and 93.2% (inactive) in the assay with RPMI-8226 leukemia; 111% (inactive) and 94.6% (inactive) in the assay on OVCAR-8 ovarian; 110% (inactive) and 101% (inactive) in the assay with OVCAR-5 ovarian; 92.4% (inactive) in the assay on OVCAR-4 ovarian; 108% (inactive) with SK-OV-3 ovarian. The growth in the assay with IGROV1 ovarian was 42.5% (inactive) and 104% (inactive); with OVCAR-3 ovarian, 111% (inactive) and 106% (inactive); with HS 578T breast, 95.3% (inactive) and 99.2% (inactive); in the assay on NCI/ADR-RES ovarian, 90.4% (inactive) and 97.4% (inactive); with T-47D breast, 92.6% (inactive) and 92.3% (inactive); in the assay on BT-549 breast, 101% (inactive) and 100% (inactive). Moreover, the growth in the assay with MDA-MB-435 melanoma was 105% (inactive) and 107% (inactive); in the assay on SW-620 colon, 103% (inactive) and 101% (inactive); in the assay with MCF7 breast (10 µM unless noted), 99.5% (inactive) and 107% (inactive); with HCT-116 colon, 93.7% (inactive) and 92.4% (inactive); with HCC-2998 colon it was 95.4% (inactive).

Consider `C/C(=C\c1ccccc1)c1ccccn1`, for which the growth is 99.4% (inactive) with SR leukemia; 114% (inactive) in the assay on RPMI-8226 leukemia; 116% (inactive) in the assay with OVCAR-8 ovarian; 118% (inactive) in the assay with OVCAR-5 ovarian; 106% (inactive) in the assay with OVCAR-4 ovarian; 106% (inactive) in the assay on SK-OV-3 ovarian. The growth is 109% (inactive) with IGROV1 ovarian; 106% (inactive) with OVCAR-3 ovarian; 110% (inactive) with NCI/ADR-RES ovarian; 94.7% (inactive) in the assay on T-47D breast; 110% (inactive) with BT-549 breast; 118% (inactive) in the assay with MDA-MB-435 melanoma. Also, the growth in the assay on SW-620 colon is 105% (inactive); in the assay with MCF7 breast (10 µM unless noted) it was 68.4% (inactive); in the assay with HCT-116 colon, 101% (inactive).

Take `Cc1ccc(S(=O)(=O)c2ccccc2)cc1`: the growth in the assay on SR leukemia was 34.7% (inactive); with OVCAR-8 ovarian, 55.1% (inactive); with OVCAR-5 ovarian, 80.1% (inactive); in the assay on OVCAR-4 ovarian, 71.1% (inactive); with SK-OV-3 ovarian it was 29.5% (inactive); in the assay with IGROV1 ovarian it was 45.4% (inactive). Besides, the growth was -38.9% (active) with OVCAR-3 ovarian; 35.2% (inactive) in the assay on HS 578T breast; 21.1% (inactive) with NCI/ADR-RES ovarian; 49.7% (inactive) with T-47D breast; 36.6% (inactive) in the assay on BT-549 breast; -49.8% (active) with MDA-MB-435 melanoma. Further, the growth in the assay with SW-620 colon is 11.6% (inactive); in the assay on MCF7 breast (10 µM unless noted), 20.9% (inactive); in the assay on HCT-116 colon, 18.8% (inactive); with HCC-2998 colon it was 51.6% (inactive); in the assay on KM12 colon it was 25.5% (inactive).
